Data published in PubChem BioAssay.
Active and inactive are the calls of the source.

Assays:
[1] = compound effects on lung adenocarcinoma cell viability – A549, calcein-AM fluorescence, 48 h, basal, profiling panel (AID 1162); settings: higher = more signal
[2] = compound effects on differentiated 3T3-L1 adipocyte viability – cell-based, 3T3-L1 adipocytes, calcein-AM fluorescence, 48 h, basal, profiling panel (AID 1163); settings: 3T3-L1 adipocytes viability, higher = more signal
[3] = compound effects on hepatocellular carcinoma cell viability – HepG2, calcein-AM fluorescence, 48 h, basal, profiling panel (AID 1164); settings: higher = more signal
[4] = compound effects on multiple myeloma cell viability – MM1S, calcein-AM fluorescence, 48 h, basal, profiling panel (AID 1165); settings: higher = more signal;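 note: viability of MM1S multiple myeloma cells under basal unstimulated conditions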
[5] = calcein-AM signal in unstimulated myeloma cells – cell-based, calcein-AM fluorescence, 48 h, PK04 Diversity Set, profiling panel (AID 1166); settings: RPMI8226 myeloma viability, higher = more signal;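 note: cells grown under basal conditions without added stimulus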
[6] = JC-1 mitochondrial signal, unstimulated HepG2 cells – cell-based, JC-1 fluorescence, 24 h, 100 nL compound, profiling panel (AID 1167); settings: HepG2 mitochondrial potential, higher = more signal
[7] = JC-1 mitochondrial signal, unstimulated adipocytes – cell-based, JC-1 fluorescence, 3T3-L1 adipocytes, 24 h, 100 nL compound, profiling panel (AID 1168); settings: JC-1 mitochondrial fluorescence, higher = more signal, called active from +8 up or from −8 down
[8] = JC-1 mitochondrial signal, unstimulated myeloma cells – cell-based, JC-1 fluorescence, RPMI8226, 24 h, 100 nL compound, profiling panel (AID 1169); settings: JC-1 mitochondrial potential fluorescence, higher = more signal
[9] = JC-1 mitochondrial signal, unstimulated MM1S myeloma – cell-based, JC-1 fluorescence, 24 h, 100 nL compound, profiling panel (AID 1170); settings: MM1S mitochondrial potential, higher = more signal
[10] = resazurin metabolic signal in A549 cells – cell-based, resazurin fluorescence, 24 h, PK04 Diversity Set, profiling panel (AID 1171); settings: A549 viability, higher = more signal, called active from +8 up or from −8 down
Note: test concentration not given here.

Compound	z-score [1]	z-score [2]	z-score [3]	z-score [4]	z-score [5]	z-score [6]	z-score [7]	z-score [8]	z-score [9]	z-score [10]
Cc1ccc(S[C@]2(C(=O)NCCCN(C)C)CC(=O)N(Cc3ccccc3C(F)(F)F)[C@@H]2c2ccc(CO)cc2)cc1	0.397	-0.22	0.41	0.306	0.595	1.47	0.0218 (inactive)	0.139	0.427	-0.515 (inactive)
O=C(NC1CC1)[C@@H]1c2ccccc2C(=O)N(Cc2ccccc2Cl)[C@H]1c1ccc(CO)cc1	3.23	1.4	2.25	-0.867	0.97	2.95	0.623 (inactive)	-0.566	1.41	1.76 (inactive)
CC(C)=CCCC(C)=CC(O)C1C=CC2C(=O)N(C)C(=O)C2N1Nc1ccccc1 (stereo not given)	-1.81	-1.39	-1.35	-2.56	-4.09	-2.66	1.29 (inactive)	-0.934	-1.34	0.597 (inactive)
C=CCNC(=O)[C@@H]1[C@H]2C(=O)O[C@H](c3ccccc3)[C@H](c3ccccc3)N2[C@H](c2ccccc2OCCO)[C@@]12C(=O)N(C(=O)OCCOC)c1ccccc12	-0.798	0.955	-1.69	-2.24	-3.37	-0.186	0.149 (inactive)	-0.813	-0.287	-2.03 (inactive)
CCCC[C@H]1OB(O)C[C@H]2C1=C(COC)C[C@H]1C(=O)N(C)C(=O)[C@H]12	-0.0959	-0.671	-0.653	-1.34	-0.744	-1.27	0.0166 (inactive)	-0.528	-0.355	-0.531 (inactive)
COc1ccc(CCNC(=O)[C@@H]2c3ccccc3C(=O)N(Cc3ccccc3Cl)[C@H]2c2ccc(CO)cc2)cc1	1.37	0.789	0.332	-0.897	-0.474	1.64	0.716 (inactive)	-0.0929	1.42	1.22 (inactive)
C=C[C@H](CO[Si](CC)(CC)CC)N(Cc1ccc(OC(C)=O)c(OC)c1)S(=O)(=O)c1ccc(Br)cc1	-0.217	0.327	-4.67	-3.23	-4.32	-1.25	1.07 (inactive)	-1.1	-1.84	-0.18 (inactive)
Cc1ccc([C@@H]2C[C@@H](Sc3ccccc3)[C@H](C(=O)O)CN2S(=O)(=O)c2ccc(C)cc2)cc1	-0.687	0.154	-0.316	-0.681	-3.33	-1.2	-0.183 (inactive)	-0.268	0.928	0.39 (inactive)
C[N+](C)(C)CCCC[C@@H]1NC(=O)[C@H]2C[C@@H](C(=O)NCCCCCCNC(=O)CS)[C@@H](c3cccc(OCCO)c3)N2C1=O	-1.42	-0.132	-0.153	0.0157	-0.682	0.325	0.0973 (inactive)	-0.277	-0.326	-0.257 (inactive)
Cc1ccc(S[C@]2(C(=O)O)CC(=O)N(C(C)C)[C@@H]2c2ccc(CO)cc2I)cc1	2.14	0.827	1.65	-2.36	-0.902	0.0957	-0.386 (inactive)	-0.527	-0.56	0.667 (inactive)
COc1ccccc1CN1C(=O)c2ccccc2[C@@]2(Cc3ccccc3N(CC(C)C)C2=O)[C@@H]1c1ccc(CO)cc1	0.211	0.444	-0.385	-0.481	-0.0712	-0.204	0.211 (inactive)	-0.887	-0.0409	-1.03 (inactive)
C=CCN1C(=O)[C@]2(O[C@H](CCn3cc([C@H](O)c4ccccc4)nn3)[C@@H]([Si](C)(C)c3ccc(OC)cc3)[C@@H]2C)c2ccccc21	-0.366	0.76	-1.85	-2.65	-4.3	-0.97	0.203 (inactive)	-0.953	-2.26	-1.75 (inactive)
COC(=O)C[C@H]1O[C@]2(C(=O)N(C)c3ccccc32)[C@@H](C)[C@@H]1[Si](C)(C)F	0.0967	0.587	1.21	0.0544	-0.804	0.65	-0.125 (inactive)	0.452	0.632	2.22 (inactive)
O=C(c1ccccc1)N1C(=O)[C@]2(COC(c3ccc(OCCCO)cc3)=N2)Cc2ccccc21	-0.525	0.6	-0.92	-1.72	-3.77	-1.23	-0.03 (inactive)	-1.26	-1.49	-0.272 (inactive)
COC(=O)[C@@]1(Cc2ccccc2)[C@H]2c3cc(C(=O)N(C)C)n(Cc4ccsc4Br)c3C[C@H]2CN1C(=O)c1ccccc1	0.209	-1.34	0.369	-1.13	-1.34	1.17	0.332 (inactive)	-0.776	-2	-2.34 (inactive)
Cc1nc2cc(Br)ccc2c(=O)o1	0.504	0.703	0.368	0.729	0.834	1.37	0.499 (inactive)	0.649	0.392	0.235 (inactive)

Compound	z-score [1]	z-score [2]	z-score [3]	z-score [4]	z-score [5]	z-score [6]	z-score [7]	z-score [8]	z-score [9]	z-score [10]
C=C(COC)/C(=C/C[C@@H](OC(=O)c1ccncc1)c1ccc(CO)o1)c1cc(C(=O)OC)ccc1OC	0.27	-0.766	0.466	-0.761	-0.27	0.232	-0.478 (inactive)	-0.277	-1.28	0.386 (inactive)
O=C1C2C=CC(C(O)c3cccc4ccccc34)N(Nc3ccccc3F)C2C(=O)N1c1ccccc1 (stereo not given)	-1.05	-1.47	-0.231	0.121	-0.345	-1.86	-0.794 (inactive)	0.355	-1.68	-0.232 (inactive)
COc1ccc(C#Cc2ccc3c(c2)[C@]2(C(=O)N3)[C@H](C(=O)Nc3nc4ccccc4s3)[C@H]3C(=O)O[C@H](c4ccccc4)[C@H](c4ccccc4)N3[C@@H]2c2ccc(O)cc2)cc1	-0.151	0.341	0.949	-0.561	-1.37	-3.71	-0.298 (inactive)	-1.02	-1.18	0.279 (inactive)
C=C(CCCC)/C(=C/C[C@H](OC(=O)c1ccncc1)c1ccccc1OCCO)c1cnc2ccccc2c1	0.0262	0.091	0.0722	-3.3	-2.97	0.943	-0.424 (inactive)	-0.716	-0.705	0.89 (inactive)
CO[C@H]1O[C@H](CO)[C@@H](OC(=O)Nc2ccc(C(F)(F)F)cc2)[C@H](OC(=O)Nc2ccc3c(c2)OCO3)[C@@H]1OC(=O)Nc1ccc2c(c1)OCO2	-0.903	0.102	-1.81	-3.42	-3.51	-1.62	-0.855 (inactive)	-1.32	-1.36	-1.99 (inactive)
O=C(OCc1ccccc1)C1=CCC2c3[nH]c4ccccc4c3C(=O)C1N2S(=O)(=O)c1ccccc1[N+](=O)[O-] (stereo not given)	-0.725	-0.816	-0.267	-0.624	-0.286	-3.06	-4.43 (inactive)	-1.14	-3.28	-0.311 (inactive)
C=CC[C@]1(C(=O)NCc2ccccc2)N=C(c2ccc(OCCCO)cc2)O[C@H]1c1ccccc1N=[N+]=[N-]	-1.2	0.514	-0.0143	-1.77	-1.41	-0.456	0.474 (inactive)	-0.938	0.0422	-0.888 (inactive)
C[N+](C)(C)CCCCNC(=O)[C@H]1C[C@H]2C(=O)N3CCC[C@H]3C(=O)N2[C@H]1c1cccc(OCCO)c1	-0.591	-0.682	-0.545	0.129	0.157	-0.901	-0.186 (inactive)	-0.0988	-0.193	-0.699 (inactive)
CCOC(=O)C[C@H]1[C@H](OC(=O)c2ccc(C(=O)c3ccccc3)cc2)[C@@H](NC(=O)c2ccc3ccccc3c2)c2cc(OCCCO)ccc2N1C(=O)Cc1ccc(OC)cc1	-0.0783	0.539	0.294	0.655	0.39	1.32	-0.808 (inactive)	-0.716	-0.51	0.0571 (inactive)
C=C(COC)/C(=C/C[C@H](OC(C)=O)c1ccc(CO)o1)c1cc(C(=O)OC)ccc1OC	-0.588	0.635	-0.603	-0.659	-0.0381	-0.527	-0.29 (inactive)	-0.0437	0.000891	-0.369 (inactive)
CCC[C@@H]1C[C@@]1(CCC)[C@@H](NC(=O)c1ccccc1)c1cccc(Cl)c1	-0.927	-0.546	-0.0147	-1.78	-0.385	0.909	0.349 (inactive)	0.466	-0.0307	0.908 (inactive)
CC(C)C(=C=CC[C@@H](O)c1ccc(OCCO)cc1)C[C@@H](O)c1ccccn1	-0.343	-1.03	0.411	-0.473	-0.3	-0.737	0.00461 (inactive)	0.0263	-0.698	-0.287 (inactive)
CCC(CC)C(O)C1C=CC2C(=O)NC(=O)C2N1Nc1ccc(Cl)cc1Cl (stereo not given)	-1.36	-0.326	-0.751	-1.38	-0.82	-2.18	-0.446 (inactive)	-0.661	-0.246	-0.929 (inactive)
C=CCOC(=O)[C@@H]1[C@H]2C(=O)O[C@H](c3ccccc3)[C@H](c3ccccc3)N2[C@H](c2ccc(OCCOC(=O)[C@@H]3C[C@@H]4C(=O)NCC(=O)N4[C@@H]3c3ccc(O)cc3)cc2)[C@@]12C(=O)Nc1ccc(I)cc12	-0.814	0.198	-0.207	-0.647	-0.319	-2.11	-0.444 (inactive)	-0.972	-0.919	0.994 (inactive)
CN1C(=O)C2C=CC(C(O)c3ccc([N+](=O)[O-])cc3)N(N3CCCCC3)C2C1=O (stereo not given)	-0.234	-0.69	-0.384	-0.324	-0.721	-1.24	-0.927 (inactive)	0.0849	0.134	-0.197 (inactive)
CNS(=O)(=O)c1ccc(C)cc1	0.753	0.451	1.4	0.269	0.0427	0.384	1 (inactive)	-0.049	0.937	-0.126 (inactive)
